Measurements taken from PubChem BioAssay (EPA / NIEHS).
Results filed as inconclusive are left out. Active and inactive are the calls of the source. How the source made its calls, unless noted: active means hit-call score of the fitted dose curve at least 0.9, where 1 is the maximum; inactive means score below 0.9.

What was measured:
[1] = read-out: Macrophage colony-stimulating factor (MCSF), CSF1 (gene 1435); test: BSK_LPS_MCSF: BioMAP Diversity Plus: LPS Assay for Macrophage colony-stimulating factor (MCSF) Biomarker Activity (AID 2283083); settings: primary human HUVEC with PBMC; actives raise or lower the signal
Procedure, shortened: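 HUVEC–PBMC co-culture, M-CSF measured by ELISA 24 h after chemical dosing. Fitted in both directions relative to DMSO as negative control; overt cytotoxicity assessed by SRB total-protein staining in parallel cultures.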

[2] = read-out: Tissue Factor, F3 (gene 2152); test: BSK_LPS_TissueFactor: BioMAP Diversity Plus: LPS Assay for Tissue Factor Biomarker Activity (AID 2283084); settings: primary human HUVEC with PBMC; actives raise or lower the signal
Procedure, shortened: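 Human umbilical vein endothelial cells co-cultured with PBMC were dosed with compound. Cell-surface CD142 was measured by ELISA 24 h later. Activity was fitted bidirectionally against DMSO, with SRB total-protein staining in parallel cultures for cytotoxicity.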

[3] = read-out: Tumor necrosis factor (Homo sapiens) (UniProt P01375); test: BSK_LPS_TNFa: BioMAP Diversity Plus: LPS Assay for Tumour Necrosis Factor alpha (TNFa) Biomarker Activity (AID 2283085); settings: primary human HUVEC with PBMC; actives raise or lower the signal;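 on AC50: TNFa protein level quantified by ELISA in the co-culture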
Procedure, shortened: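 ELISA-based TNFa endpoint in a human endothelial–PBMC co-culture sampled 24 h post-exposure. Curves were fitted in both directions using DMSO as baseline of activity.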

[4] = read-out: Vascular cell adhesion molecule 1 (VCAM1), VCAM1 (gene 7412); test: BSK_LPS_VCAM1: BioMAP Diversity Plus: LPS Assay for Vascular cell adhesion molecule 1 (VCAM1) Biomarker Activity (AID 2283086); settings: primary human HUVEC with PBMC; actives raise or lower the signal
Procedure, shortened: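 Measured by ELISA: VCAM-1 in LPS-activated HUVEC/PBMC co-cultures 24 h after treatment. Values reflect bidirectional fitting with DMSO as baseline.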

CD38, CD38 (gene 952) = test: BSK_SAg_CD38: BioMAP Diversity Plus: SAg Assay for CD38 Biomarker Activity (AID 2283087); settings: primary human HUVEC with PBMC; actives raise or lower the signal
Procedure, shortened: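 Measures CD38 on a human endothelial/PBMC co-culture driven by SEB and TSST-1, 24 h after compound exposure, using ELISA with fluorescence detection; DMSO defines baseline for bidirectional curve fitting.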

CD40, CD40 (gene 958) = test: BSK_SAg_CD40: BioMAP Diversity Plus: SAg Assay for CD40 Biomarker Activity (AID 2283088); settings: primary human HUVEC with PBMC; actives raise or lower the signal
Procedure, shortened: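 HUVEC plus PBMC co-culture, superantigen-activated, with CD40 read by ELISA 24 h after dosing. Curves fitted in both directions against DMSO. Overt cytotoxicity checked by parallel SRB total-protein staining.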

CD69, CD69 (gene 969) = test: BSK_SAg_CD69: BioMAP Diversity Plus: SAg Assay for CD69 Biomarker Activity (AID 2283089); settings: primary human HUVEC with PBMC; actives raise or lower the signal;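 on AC50: cell surface CD69 protein quantified by ELISA with fluorescence detection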
Procedure, shortened: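 Values derive from bidirectional fitting relative to DMSO vehicle. Cells: umbilical vein endothelium plus peripheral blood mononuclear cells, treated 24 h before fluorescent ELISA for CD69.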

[5] = read-out: Monocyte Chemoattractant Protein-1 (MCP1), CCL2 (gene 6347); test: BSK_SAg_MCP1: BioMAP Diversity Plus: SAg Assay for Monocyte Chemoattractant Protein-1 (MCP1) Biomarker Activity (AID 2283090); settings: primary human HUVEC with PBMC; actives raise or lower the signal
Procedure, shortened: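 Values derive from bidirectional fitting of ELISA-measured MCP1 against DMSO controls. Readings were taken 24 h after dosing human vascular endothelial cells co-cultured with peripheral blood mononuclear cells under superantigen stimulation.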

[6] = read-out: E-selectin (Homo sapiens) (UniProt P16581); test: BSK_SAg_Eselectin: BioMAP Diversity Plus: SAg Assay for Eselectin Biomarker Activity (AID 2283091); settings: primary human HUVEC with PBMC; actives raise or lower the signal
Procedure, shortened: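 Human umbilical vein endothelial cells co-cultured with peripheral blood mononuclear cells, SAg system. E-selectin is measured by ELISA 24 h after dosing and fitted bidirectionally against DMSO. Cytotoxicity is checked by SRB staining of parallel cultures.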

[7] = read-out: Monokine induced gamma interferon (MIG), CXCL9 (gene 4283); test: BSK_SAg_MIG: BioMAP Diversity Plus: SAg Assay for Monokine induced gamma interferon (MIG) Biomarker Activity (AID 2283092); settings: primary human HUVEC with PBMC; actives raise or lower the signal
Procedure, shortened: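 Values reflect bidirectional fitting of ELISA-measured MIG against DMSO vehicle, taken 24 h after dosing of a co-culture of human umbilical vein endothelial cells and peripheral blood mononuclear cells.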

[8] = BSK_SAg_PBMCCytotoxicity: PBMC Cytotoxicity Assessment in the BioMAP Diversity Plus: SAg Assay (AID 2283093); settings: primary human HUVEC with PBMC;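 further: PBMC viability measured as Alamar Blue reduction fluorescence at 546/580 nm; fitted both ways against DMSO so a hit may be loss or gain of signal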;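 on AC50: PBMC superantigen activated with SEB plus TSST-1 one hour after compound addition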
Procedure, shortened: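 Alamar Blue reduction (6 h, ex/em 546/580 nm) read after 90 h culture of PBMC pre-dosed 1 h then stimulated with SEB plus TSST-1, 20 ng/mL each. Gain or loss of signal fitted relative to DMSO.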

[9] = read-out: Interleukin-8 (IL8), CXCL8 (gene 3576); test: BSK_SAg_IL8: BioMAP Diversity Plus: SAg Assay for Interleukin-8 (IL8) Biomarker Activity (AID 2283094); settings: primary human HUVEC with PBMC; actives raise or lower the signal
Procedure, shortened: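 Primary human endothelial cells with PBMC, exposed 24 h; IL-8 determined by ELISA, analysed bidirectionally relative to DMSO.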

[10] = BSK_SAg_Proliferation: Cell Proliferation Assessment in the BioMAP Diversity Plus: SAg Assay (AID 2283095); settings: primary human HUVEC with PBMC;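 further: relative cell number as total protein by SRB absorbance in sub-confluent culture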
Procedure, shortened: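 A human primary co-culture of umbilical vein endothelium and blood mononuclear cells receives compound; relative cell number is quantified at 96 h by SRB staining and 560 nm absorbance, with DMSO-referenced bidirectional curve fitting.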

[11] = BSK_SAg_SRB: Viability Assessment in the BioMAP Diversity Plus: SAg Assay (AID 2283096); settings: primary human HUVEC with PBMC;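 further: cells read one day after compound addition; hits may be either gain or loss of signal compared with DMSO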
Procedure, shortened: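 SRB absorbance at 560 nm served as the viability read-out. Cells (HUVEC plus peripheral blood mononuclear cells) were TCA-fixed and stained 24 h post-dosing; activity fitted in both directions against DMSO controls.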

[12] = target: human CYP19A1, CYP19A1 (gene 1588) (UniProt P11511); test: NVS_ADME_hCYP19A1: NovaScreen (NVS) CYP450-related Enzyme Activity (ADME) Assay for human CYP19A1 (AID 2283098; active means hit-call score of the fitted dose curve at least 0.9, where 1 is the maximum;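 further: potency for inhibitors seen as loss of fluorescent enzyme signal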)
human CYP19A1, CYP19A1 (gene 1588), sequence (P11511 whole entry, looked up): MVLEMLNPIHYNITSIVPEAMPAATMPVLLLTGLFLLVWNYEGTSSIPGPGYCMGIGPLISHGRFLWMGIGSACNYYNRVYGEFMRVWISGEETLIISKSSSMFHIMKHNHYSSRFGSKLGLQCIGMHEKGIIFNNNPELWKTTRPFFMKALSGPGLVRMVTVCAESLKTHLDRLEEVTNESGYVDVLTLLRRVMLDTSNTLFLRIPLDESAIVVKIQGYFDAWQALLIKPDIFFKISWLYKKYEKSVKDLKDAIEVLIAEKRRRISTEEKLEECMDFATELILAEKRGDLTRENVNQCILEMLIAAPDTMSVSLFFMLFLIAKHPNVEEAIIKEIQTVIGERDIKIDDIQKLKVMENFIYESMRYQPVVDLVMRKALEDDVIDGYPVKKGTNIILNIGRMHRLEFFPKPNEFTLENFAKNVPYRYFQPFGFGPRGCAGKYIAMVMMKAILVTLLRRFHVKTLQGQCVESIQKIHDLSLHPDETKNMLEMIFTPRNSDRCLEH
Procedure, shortened: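 Primary testing was in duplicate at a single 10 uM concentration, with actives followed up in concentration-response series. Fluorescence read-out of recombinant enzyme activity at 0.5 h, cell-free. Acetonitrile was the negative-control baseline.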

Measured: AC50

Tumor necrosis factor (Homo sapiens), sequence (P01375 whole entry, looked up): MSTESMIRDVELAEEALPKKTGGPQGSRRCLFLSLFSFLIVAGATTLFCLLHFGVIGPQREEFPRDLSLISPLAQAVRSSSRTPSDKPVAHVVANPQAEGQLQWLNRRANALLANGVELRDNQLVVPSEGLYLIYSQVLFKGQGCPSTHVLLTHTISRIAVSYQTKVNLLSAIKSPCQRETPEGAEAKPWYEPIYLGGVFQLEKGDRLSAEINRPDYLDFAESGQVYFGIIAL
E-selectin (Homo sapiens), sequence (P16581 whole entry, looked up): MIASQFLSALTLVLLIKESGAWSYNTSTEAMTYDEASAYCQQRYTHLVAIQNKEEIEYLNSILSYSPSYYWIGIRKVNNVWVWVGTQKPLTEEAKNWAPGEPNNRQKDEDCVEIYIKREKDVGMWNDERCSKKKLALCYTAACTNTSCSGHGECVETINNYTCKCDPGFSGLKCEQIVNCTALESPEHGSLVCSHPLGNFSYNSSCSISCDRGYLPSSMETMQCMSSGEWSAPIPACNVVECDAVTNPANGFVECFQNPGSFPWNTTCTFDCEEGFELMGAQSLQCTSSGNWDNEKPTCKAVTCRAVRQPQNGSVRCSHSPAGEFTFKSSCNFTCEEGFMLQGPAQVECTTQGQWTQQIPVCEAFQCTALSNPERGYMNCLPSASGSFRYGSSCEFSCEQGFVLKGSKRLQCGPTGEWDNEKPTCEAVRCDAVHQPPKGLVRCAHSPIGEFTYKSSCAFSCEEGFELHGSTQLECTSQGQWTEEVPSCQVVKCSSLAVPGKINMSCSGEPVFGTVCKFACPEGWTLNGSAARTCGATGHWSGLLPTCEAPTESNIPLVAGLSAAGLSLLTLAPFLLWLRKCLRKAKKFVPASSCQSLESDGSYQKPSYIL

O=C(F)C1(F)C(F)(F)C(F)(F)C(F)(F)C(F)(F)C1(F)F
not listed: [12]
inactive: all other assays above

Nc1cc([N+](=O)[O-])cc(Cl)c1O
not listed: [10] | [12]
inactive: all other assays above

CC(C)Nc1ccc(NC(C)C)c2c1C(=O)c1ccccc1C2=O
active: [12] 3.18 µM

Cc1cnccn1
not listed: [12]
inactive: all other assays above

NC(=O)C(F)(F)C(F)(F)C(F)(F)F
not listed: [10] | [12]
inactive: all other assays above

OC(O)C(F)(F)C(F)(F)F
not listed: [10] | [12]
inactive: all other assays above

O=C(Cl)C(F)(F)C(F)(F)C(F)(F)C(F)(F)C(F)(F)C(F)(F)C(F)(F)F
not listed: [10] | [12]
inactive: all other assays above

CCOC(C=C(C)CCC=C(C)C)OCC
active: [1] 33.1 µM | [2] 30.5 µM | [4] 31.7 µM | CD40, CD40 (gene 958) 3.97 µM | [10] 34.4 µM
not listed: [12]
inactive: all other assays above

O=C1C=CC(=O)N1c1ccc(Cc2ccc(N3C(=O)C=CC3=O)cc2)cc1
active: [1] 10 µM | [2] 5.57 µM | [3] 8.82 µM | [4] 11.1 µM | CD38, CD38 (gene 952) 5.71 µM | CD40, CD40 (gene 958) 12.1 µM | CD69, CD69 (gene 969) 6.1 µM | [5] 6.98 µM | [6] 6.88 µM | [7] 13 µM | [8] 7.25 µM | [9] 4.35 µM | [10] 3.92 µM | [11] 20 µM

O=C(O)CCC(F)(F)C(F)(F)C(F)(F)F
not listed: [10] | [12]
inactive: all other assays above

OCCCCC(F)(F)C(F)(F)C(F)(F)C(F)(F)F
not listed: [10] | [12]
inactive: all other assays above

NC(O)(C(F)(F)F)C(F)(F)F
not listed: [10] | [12]
inactive: all other assays above

CC(C)(C)c1cc(CCC(=O)NCCCCCCNC(=O)CCc2cc(C(C)(C)C)c(O)c(C(C)(C)C)c2)cc(C(C)(C)C)c1O
not listed: [10] | [12]
inactive: all other assays above

CCc1cc(Cc2cc(CC)c(N)c(CC)c2)cc(CC)c1N
active: [12] 1.7 µM

CCOC(=O)CC(=O)C(F)(F)C(F)(F)F
not listed: [10] | [12]
inactive: all other assays above
